Experimental data taken from paper PMC7862700, “An all-to-all approach to the identification of sequence-specific readers for epigenetic DNA modifications on cytosine”.

Tests used:
Assay in all cases: DAPPL (digital affinity profiling via proximity ligation, sequencing); 10 mM Tris-HCl pH 7.5, 50 mM NaCl, 1 mM DTT, 4% glycerol, room temperature, 30 min; GST-TFs on glutathione beads, 16-mer random dsDNA library, 0.1% formaldehyde crosslink after washing; high values mean tight binding
[1] = target: T1, FEV (Homo sapiens, UniProt Q99581 1-238); conditions: protein: recombinant; tags: N-terminal GST; dsDNA, one strand shown
T1 sequence: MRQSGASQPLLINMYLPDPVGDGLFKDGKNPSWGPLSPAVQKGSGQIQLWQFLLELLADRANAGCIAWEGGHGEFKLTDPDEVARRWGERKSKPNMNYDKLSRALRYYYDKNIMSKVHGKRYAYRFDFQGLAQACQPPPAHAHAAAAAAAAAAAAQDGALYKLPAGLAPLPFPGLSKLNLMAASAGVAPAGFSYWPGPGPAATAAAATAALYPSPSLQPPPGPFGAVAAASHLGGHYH
How it was run: (§1)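 After expression in yeast as GST fusions, human transcription factors were bound to glutathione beads, DNA-barcoded and mixed with a tag-only sample. The pools were incubated with 200 nmole of a 16-mer random double-stranded DNA library in Tris/NaCl/DTT/glycerol buffer (30 min, room temperature), washed and crosslinked with 0.1% formaldehyde. Proximity ligation with BsaI/T4 ligase ran for 1 h at 37 °C, before PCR amplification and sequencing on an Illumina NextSeq500. Binding signal is a hexamer's read frequency for a factor divided by its frequency for the tag-only sample.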

[2] = target: ETV5 (Homo sapiens, UniProt P41161 1-510); conditions: protein: recombinant; tags: N-terminal GST; dsDNA, one strand shown
How it was run: as §1

[3] = target: HSF1 (Homo sapiens, UniProt Q00613 1-529); conditions: protein: recombinant; tags: N-terminal GST; chain copies: 3; dsDNA, one strand shown
How it was run: as §1

[4] = target: T2, SPIC (Homo sapiens, UniProt Q8N5J4 1-248); conditions: protein: recombinant; tags: N-terminal GST; dsDNA, one strand shown
T2 sequence: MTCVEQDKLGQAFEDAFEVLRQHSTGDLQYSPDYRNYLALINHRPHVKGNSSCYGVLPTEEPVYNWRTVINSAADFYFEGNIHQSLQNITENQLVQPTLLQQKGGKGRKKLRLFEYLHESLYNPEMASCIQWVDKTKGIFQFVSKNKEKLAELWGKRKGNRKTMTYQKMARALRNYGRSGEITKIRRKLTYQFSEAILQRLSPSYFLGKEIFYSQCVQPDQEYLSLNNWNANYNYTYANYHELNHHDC
How it was run: as §1

[5] = target: ELF4 (Homo sapiens, UniProt Q99607 1-663); conditions: protein: recombinant; tags: N-terminal GST; dsDNA, one strand shown
How it was run: as §1

[6] = target: T3, ELK4 (Homo sapiens, UniProt P28324-2 1-405); conditions: protein: recombinant; tags: N-terminal GST; dsDNA, one strand shown
T3 sequence: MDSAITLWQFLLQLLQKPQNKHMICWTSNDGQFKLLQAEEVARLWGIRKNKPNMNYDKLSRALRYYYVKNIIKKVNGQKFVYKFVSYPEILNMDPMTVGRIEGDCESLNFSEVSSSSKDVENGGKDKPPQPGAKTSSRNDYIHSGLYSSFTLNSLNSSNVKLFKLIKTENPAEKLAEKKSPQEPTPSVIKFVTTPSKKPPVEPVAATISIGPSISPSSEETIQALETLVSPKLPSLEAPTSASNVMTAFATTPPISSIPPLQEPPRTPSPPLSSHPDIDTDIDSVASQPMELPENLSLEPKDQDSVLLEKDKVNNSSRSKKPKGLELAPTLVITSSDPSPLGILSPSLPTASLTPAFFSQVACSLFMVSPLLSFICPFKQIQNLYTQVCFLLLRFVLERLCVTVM
How it was run: as §1

[7] = target: T4, ETV2 (Homo sapiens, UniProt O00321 1-342); conditions: protein: recombinant; tags: N-terminal GST; dsDNA, one strand shown
T4 sequence: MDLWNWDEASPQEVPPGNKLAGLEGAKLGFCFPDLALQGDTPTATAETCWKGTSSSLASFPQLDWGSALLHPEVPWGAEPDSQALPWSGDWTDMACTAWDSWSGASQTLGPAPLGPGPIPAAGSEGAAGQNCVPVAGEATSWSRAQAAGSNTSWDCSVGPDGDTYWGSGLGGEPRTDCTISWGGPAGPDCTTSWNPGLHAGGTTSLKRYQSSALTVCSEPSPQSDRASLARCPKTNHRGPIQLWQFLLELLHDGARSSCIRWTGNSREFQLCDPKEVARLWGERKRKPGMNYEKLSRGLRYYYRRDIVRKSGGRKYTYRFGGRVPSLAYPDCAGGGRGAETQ
How it was run: as §1

[8] = target: T5, ELF3 (Homo sapiens, UniProt P78545 1-371); conditions: protein: recombinant; tags: N-terminal GST; dsDNA, one strand shown
T5 sequence: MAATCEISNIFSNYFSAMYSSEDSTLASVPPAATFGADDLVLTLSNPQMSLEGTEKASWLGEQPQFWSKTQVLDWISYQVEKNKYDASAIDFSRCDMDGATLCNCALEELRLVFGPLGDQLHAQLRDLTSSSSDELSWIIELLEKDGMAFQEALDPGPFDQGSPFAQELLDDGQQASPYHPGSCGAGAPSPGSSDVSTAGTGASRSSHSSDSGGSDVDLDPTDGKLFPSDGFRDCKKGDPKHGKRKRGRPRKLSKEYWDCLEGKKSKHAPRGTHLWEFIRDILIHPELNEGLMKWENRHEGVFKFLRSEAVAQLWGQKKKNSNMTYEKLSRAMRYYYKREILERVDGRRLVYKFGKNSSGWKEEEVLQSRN
How it was run: as §1

[9] = target: CRX (Homo sapiens, UniProt O43186 1-299); conditions: protein: recombinant; tags: N-terminal GST; dsDNA, one strand shown
How it was run: as §1

[10] = target: ETV1 (Homo sapiens, UniProt P50549 1-477); conditions: protein: recombinant; tags: N-terminal GST; dsDNA, one strand shown
How it was run: as §1

[11] = target: T6, ERF (Homo sapiens, UniProt P50548 1-548); conditions: protein: recombinant; tags: N-terminal GST; dsDNA, one strand shown
T6 sequence: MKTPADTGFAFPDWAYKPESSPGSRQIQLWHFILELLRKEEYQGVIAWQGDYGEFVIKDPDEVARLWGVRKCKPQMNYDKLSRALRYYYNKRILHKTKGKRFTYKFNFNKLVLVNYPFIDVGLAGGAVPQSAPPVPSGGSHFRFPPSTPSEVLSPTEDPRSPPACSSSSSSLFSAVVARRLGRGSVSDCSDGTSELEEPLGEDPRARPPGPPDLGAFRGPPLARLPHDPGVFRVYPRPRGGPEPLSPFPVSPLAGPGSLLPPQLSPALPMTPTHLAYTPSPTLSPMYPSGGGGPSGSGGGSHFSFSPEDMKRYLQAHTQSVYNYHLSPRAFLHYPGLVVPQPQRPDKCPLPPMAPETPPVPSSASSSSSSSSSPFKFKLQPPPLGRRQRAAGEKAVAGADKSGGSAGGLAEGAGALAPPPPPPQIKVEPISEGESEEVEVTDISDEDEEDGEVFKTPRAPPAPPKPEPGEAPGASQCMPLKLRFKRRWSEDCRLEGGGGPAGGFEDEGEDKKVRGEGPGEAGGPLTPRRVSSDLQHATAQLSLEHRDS
How it was run: as §1

[12] = target: T7, ETV3L (Homo sapiens, UniProt Q6ZN32 1-361); conditions: protein: recombinant; tags: N-terminal GST; dsDNA, one strand shown
T7 sequence: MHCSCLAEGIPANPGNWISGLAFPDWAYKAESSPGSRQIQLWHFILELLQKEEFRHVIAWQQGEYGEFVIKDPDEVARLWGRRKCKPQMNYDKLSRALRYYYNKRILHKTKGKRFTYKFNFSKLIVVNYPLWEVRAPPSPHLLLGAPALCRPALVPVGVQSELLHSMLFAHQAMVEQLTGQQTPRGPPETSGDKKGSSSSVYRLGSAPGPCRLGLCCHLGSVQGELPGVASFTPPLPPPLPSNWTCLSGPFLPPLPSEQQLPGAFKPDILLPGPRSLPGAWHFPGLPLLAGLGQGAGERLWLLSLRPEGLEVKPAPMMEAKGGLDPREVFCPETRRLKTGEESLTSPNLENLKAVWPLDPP
How it was run: as §1

[13] = target: T8, ETS2 (Homo sapiens, UniProt P15036 1-469); conditions: protein: recombinant; tags: N-terminal GST; dsDNA, one strand shown
T8 sequence: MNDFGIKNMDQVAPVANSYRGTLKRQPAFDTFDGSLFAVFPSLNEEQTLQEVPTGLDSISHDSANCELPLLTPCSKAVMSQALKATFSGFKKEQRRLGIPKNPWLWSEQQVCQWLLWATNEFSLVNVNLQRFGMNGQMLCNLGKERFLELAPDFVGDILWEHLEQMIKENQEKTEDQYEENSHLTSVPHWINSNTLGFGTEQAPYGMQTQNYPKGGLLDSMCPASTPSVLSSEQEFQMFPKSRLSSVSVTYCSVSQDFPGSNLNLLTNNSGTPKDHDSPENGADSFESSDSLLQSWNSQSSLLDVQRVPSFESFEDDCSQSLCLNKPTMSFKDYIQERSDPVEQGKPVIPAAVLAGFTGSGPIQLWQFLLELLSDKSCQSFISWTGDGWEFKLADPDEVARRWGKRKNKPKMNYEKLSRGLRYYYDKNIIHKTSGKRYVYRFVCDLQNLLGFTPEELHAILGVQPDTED
How it was run: as §1

[14] = target: T9, SPDEF (Homo sapiens, UniProt O95238 1-335); conditions: protein: recombinant; tags: N-terminal GST; dsDNA, one strand shown
T9 sequence: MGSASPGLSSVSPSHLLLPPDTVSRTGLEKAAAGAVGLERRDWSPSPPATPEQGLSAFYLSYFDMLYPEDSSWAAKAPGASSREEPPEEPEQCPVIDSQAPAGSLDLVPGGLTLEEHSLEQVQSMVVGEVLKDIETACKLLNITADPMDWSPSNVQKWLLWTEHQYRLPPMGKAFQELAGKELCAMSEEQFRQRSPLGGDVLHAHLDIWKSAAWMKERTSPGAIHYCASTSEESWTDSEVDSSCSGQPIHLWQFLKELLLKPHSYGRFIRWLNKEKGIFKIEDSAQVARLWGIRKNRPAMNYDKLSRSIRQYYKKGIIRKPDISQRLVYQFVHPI
How it was run: as §1

[15] = target: T10, ETV7 (Homo sapiens, UniProt Q9Y603 1-341); conditions: protein: recombinant; tags: N-terminal GST; dsDNA, one strand shown
T10 sequence: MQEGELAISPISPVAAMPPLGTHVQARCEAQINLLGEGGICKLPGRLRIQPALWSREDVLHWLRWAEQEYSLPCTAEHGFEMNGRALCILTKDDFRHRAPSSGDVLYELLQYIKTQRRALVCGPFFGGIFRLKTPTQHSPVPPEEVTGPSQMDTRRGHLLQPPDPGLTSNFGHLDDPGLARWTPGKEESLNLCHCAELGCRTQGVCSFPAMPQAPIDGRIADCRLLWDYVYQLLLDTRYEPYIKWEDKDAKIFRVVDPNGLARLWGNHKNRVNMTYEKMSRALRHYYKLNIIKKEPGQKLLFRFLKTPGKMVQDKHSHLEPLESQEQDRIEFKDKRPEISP
How it was run: as §1

[16] = target: T11, ELF5 (Homo sapiens, UniProt Q9UKW6-2 1-255); conditions: protein: recombinant; tags: N-terminal GST; dsDNA, one strand shown
T11 sequence: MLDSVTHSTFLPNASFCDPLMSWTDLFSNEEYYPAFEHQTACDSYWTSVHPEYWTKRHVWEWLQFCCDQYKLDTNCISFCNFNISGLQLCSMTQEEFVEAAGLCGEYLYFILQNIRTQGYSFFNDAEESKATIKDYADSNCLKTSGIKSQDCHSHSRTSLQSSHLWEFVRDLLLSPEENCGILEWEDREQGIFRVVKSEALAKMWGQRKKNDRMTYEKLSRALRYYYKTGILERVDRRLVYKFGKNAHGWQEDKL
How it was run: as §1

[17] = target: T12, ETV3 (Homo sapiens, UniProt P41162-2 1-143); conditions: protein: recombinant; tags: N-terminal GST; dsDNA, one strand shown
T12 sequence: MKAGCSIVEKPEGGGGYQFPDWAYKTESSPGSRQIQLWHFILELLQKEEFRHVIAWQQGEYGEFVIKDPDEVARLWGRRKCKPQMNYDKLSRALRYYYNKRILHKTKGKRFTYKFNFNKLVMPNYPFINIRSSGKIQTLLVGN
How it was run: as §1

[18] = target: ETV6 (Homo sapiens, UniProt P41212 1-452); conditions: protein: recombinant; tags: N-terminal GST; dsDNA, one strand shown
How it was run: as §1

Sequence of ETV1 (P50549 whole entry): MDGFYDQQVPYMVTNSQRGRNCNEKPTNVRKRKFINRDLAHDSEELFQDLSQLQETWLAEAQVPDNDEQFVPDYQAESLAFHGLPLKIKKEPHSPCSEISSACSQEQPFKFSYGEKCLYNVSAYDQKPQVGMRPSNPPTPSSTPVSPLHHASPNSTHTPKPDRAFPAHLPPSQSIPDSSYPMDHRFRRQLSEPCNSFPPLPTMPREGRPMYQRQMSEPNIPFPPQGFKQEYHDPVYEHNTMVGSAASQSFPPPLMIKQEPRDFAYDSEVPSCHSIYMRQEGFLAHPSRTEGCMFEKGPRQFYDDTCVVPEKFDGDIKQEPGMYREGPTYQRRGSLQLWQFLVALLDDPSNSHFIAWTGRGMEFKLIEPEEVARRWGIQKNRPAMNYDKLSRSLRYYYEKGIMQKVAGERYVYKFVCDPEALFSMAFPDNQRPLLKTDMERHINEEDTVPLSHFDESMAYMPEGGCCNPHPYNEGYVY
Sequence of ETV6 (P41212 whole entry): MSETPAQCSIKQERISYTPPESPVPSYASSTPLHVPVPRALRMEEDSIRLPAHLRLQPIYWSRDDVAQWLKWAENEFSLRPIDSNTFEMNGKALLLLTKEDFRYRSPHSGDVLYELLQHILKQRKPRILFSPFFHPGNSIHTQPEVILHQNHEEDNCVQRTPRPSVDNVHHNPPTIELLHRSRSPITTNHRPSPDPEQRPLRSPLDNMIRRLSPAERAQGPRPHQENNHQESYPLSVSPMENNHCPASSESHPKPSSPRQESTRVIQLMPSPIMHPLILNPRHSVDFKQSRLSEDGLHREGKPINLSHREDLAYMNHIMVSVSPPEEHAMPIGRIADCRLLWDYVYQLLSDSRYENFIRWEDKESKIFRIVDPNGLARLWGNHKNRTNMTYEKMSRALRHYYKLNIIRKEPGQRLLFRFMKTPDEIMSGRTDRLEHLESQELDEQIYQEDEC
Sequence of HSF1 (Q00613 whole entry): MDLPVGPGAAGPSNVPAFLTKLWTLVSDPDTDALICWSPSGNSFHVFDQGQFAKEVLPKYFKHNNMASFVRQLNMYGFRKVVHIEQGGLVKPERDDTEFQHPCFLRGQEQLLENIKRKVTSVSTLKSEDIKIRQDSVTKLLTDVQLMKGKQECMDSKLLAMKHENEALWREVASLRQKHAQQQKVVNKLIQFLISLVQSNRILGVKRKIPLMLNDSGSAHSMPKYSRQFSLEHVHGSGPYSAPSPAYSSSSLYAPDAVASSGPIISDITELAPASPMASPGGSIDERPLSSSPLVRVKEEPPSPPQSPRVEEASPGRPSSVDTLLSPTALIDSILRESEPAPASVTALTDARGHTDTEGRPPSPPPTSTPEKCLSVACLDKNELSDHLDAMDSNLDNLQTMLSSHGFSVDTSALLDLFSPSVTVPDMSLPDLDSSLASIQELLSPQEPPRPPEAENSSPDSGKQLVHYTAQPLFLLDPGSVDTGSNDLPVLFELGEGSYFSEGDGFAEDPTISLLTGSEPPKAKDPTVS
Sequence of ETV5 (P41161 whole entry): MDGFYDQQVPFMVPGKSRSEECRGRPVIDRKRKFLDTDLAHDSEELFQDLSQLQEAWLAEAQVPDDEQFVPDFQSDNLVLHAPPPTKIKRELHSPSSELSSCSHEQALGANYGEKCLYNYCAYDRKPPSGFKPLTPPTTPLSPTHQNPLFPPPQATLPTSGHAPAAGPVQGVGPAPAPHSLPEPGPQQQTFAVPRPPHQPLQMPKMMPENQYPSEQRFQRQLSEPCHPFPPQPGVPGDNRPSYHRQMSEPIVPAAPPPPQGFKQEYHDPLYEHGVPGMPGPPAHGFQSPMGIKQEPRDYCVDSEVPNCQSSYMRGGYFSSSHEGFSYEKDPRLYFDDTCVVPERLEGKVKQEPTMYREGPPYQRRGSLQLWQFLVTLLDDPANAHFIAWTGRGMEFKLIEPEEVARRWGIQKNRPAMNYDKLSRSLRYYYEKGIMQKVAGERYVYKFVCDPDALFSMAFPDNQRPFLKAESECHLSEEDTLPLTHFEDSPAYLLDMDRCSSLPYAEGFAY
Sequence of CRX (O43186 whole entry): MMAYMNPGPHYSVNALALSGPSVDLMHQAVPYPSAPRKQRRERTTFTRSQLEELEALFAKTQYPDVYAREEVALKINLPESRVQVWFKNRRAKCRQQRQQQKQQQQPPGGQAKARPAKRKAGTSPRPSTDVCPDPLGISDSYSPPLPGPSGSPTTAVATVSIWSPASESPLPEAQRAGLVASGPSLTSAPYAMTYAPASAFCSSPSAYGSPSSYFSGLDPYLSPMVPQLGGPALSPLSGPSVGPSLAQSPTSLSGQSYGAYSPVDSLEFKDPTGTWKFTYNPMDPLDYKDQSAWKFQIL
Sequence of ELF4 (Q99607 whole entry): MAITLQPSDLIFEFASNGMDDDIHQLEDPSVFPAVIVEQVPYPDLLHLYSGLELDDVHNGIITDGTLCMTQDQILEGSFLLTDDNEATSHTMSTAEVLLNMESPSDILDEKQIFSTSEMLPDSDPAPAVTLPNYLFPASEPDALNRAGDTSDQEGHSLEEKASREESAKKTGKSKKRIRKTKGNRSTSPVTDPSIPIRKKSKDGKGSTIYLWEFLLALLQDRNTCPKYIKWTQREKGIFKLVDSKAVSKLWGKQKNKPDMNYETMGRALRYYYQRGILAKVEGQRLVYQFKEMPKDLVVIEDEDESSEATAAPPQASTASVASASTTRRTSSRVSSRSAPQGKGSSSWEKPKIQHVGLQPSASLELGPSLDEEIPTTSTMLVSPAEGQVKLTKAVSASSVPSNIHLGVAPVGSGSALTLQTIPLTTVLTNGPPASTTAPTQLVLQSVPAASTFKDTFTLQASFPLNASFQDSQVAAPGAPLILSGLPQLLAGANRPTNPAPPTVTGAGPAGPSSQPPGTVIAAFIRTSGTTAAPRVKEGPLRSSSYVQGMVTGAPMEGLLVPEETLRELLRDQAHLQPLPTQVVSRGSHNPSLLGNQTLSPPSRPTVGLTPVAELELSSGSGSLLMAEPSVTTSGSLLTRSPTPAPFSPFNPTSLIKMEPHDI

CACGAT
binding signal [1]: 1.23 fold enrichment (6-mer frequency, TF over GST control)
binding signal [2]: 1.26 fold enrichment (6-mer frequency, TF over GST control)
binding signal [3]: 1.27 fold enrichment (6-mer frequency, TF over GST control)
binding signal [4]: 1.55 fold enrichment (6-mer frequency, TF over GST control)
binding signal [5]: 1.34 fold enrichment (6-mer frequency, TF over GST control)
binding signal [6]: 1.24 fold enrichment (6-mer frequency, TF over GST control)
binding signal [7]: 1.17 fold enrichment (6-mer frequency, TF over GST control)
binding signal [8]: 1.36 fold enrichment (6-mer frequency, TF over GST control)
binding signal [9]: 1.39 fold enrichment (6-mer frequency, TF over GST control)
binding signal [10]: 1.28 fold enrichment (6-mer frequency, TF over GST control)
binding signal [11]: 1.29 fold enrichment (6-mer frequency, TF over GST control)
binding signal [12]: 1.23 fold enrichment (6-mer frequency, TF over GST control)
binding signal [13]: 1.24 fold enrichment (6-mer frequency, TF over GST control)
binding signal [14]: 1.26 fold enrichment (6-mer frequency, TF over GST control)
binding signal [15]: 1.32 fold enrichment (6-mer frequency, TF over GST control)
binding signal [16]: 1.17 fold enrichment (6-mer frequency, TF over GST control)
binding signal [17]: 1.29 fold enrichment (6-mer frequency, TF over GST control)
binding signal [18]: 1.27 fold enrichment (6-mer frequency, TF over GST control)
